# Source: PubChem BioAssay
# This is a sample that favours compounds with a hit; in the whole collection about 13% have one here.
# FMDV inh: foot and mouth disease virus antiviral activity. FMDV antiviral cell-based qHTS. 410,000 tested, 1.2% active. Potency, µM (series often up to 57.9 µM), hits mostly inhibitors. AID 1159524; calls by dose curve; tested in HEK293T cells; further: read-out not given here; nearly all actives have a fitted effect of over 45% in size
# Marburg entry inh: blocks Marburg virus binding to or entry into cells; Marburg virus pseudotyped entry inhibition, cell reporter; Potency, µM (series often up to 37.8 µM), most hits filed as inhibitors; 300,000 tested, 1.8% active; AID 540276; calls by dose curve; tested in HEK293 cells
# HCV inhibitor: HCV inhibition; AID 651820; 340,000 tested, 3.4% active; Huh7.5.1 HCVcc-Cre infection, luciferase reporter, 44 h; Potency, µM (top dose mostly 41.8 µM), actives largely listed as inhibitors; active means well fitted inhibition curve with a large enough effect; inconclusive means small, poorly fitted or top-dose-only effect, or another doubt; inactive means no such curve, though single readings can be large or run the other way
#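 After 44 h co-culture of compound, cells and HCVcc-Cre (~0.5 moi), substrate is added for 15 min at room temperature and luciferase measured over 15 sec. Cells were seeded at 1,000/well and pre-cultured 4 h.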
# CHX counter: affects cycloheximide protein synthesis inhibition readout, counter-screen; max response, %; 300,000 tested, 12% active; cell reporter, cycloheximide protein synthesis inhibition counterscreen; in the data active means max response mostly above about 13%, no sharp cut-off; inactive means mostly below about 14%; further: read at 38.3 µM for the half of the compounds with a filed dose
# LASV entry inh: Lassa virus entry inhibition; Lassa virus pseudotype entry inhibition, cell reporter; Potency, µM (highest dose often 37.9 µM), actives largely listed as inhibitors; 300,000 tested, 1.2% active; AID 540256; calls by dose curve; tested in HEK293 cells; further: nearly all actives have a fitted effect of over 50% in size
# Shiga inhibitor: Shiga toxin inhibition | Vero cells, Shiga toxin protein synthesis inhibition reporter | inhibition, % at 38.7 µM | 290,000 tested, 9.2% active; in the data active means inhibition mostly above about 28%, no sharp cut-off; inactive means mostly below about 43%
# A number is an active result; . = inactive; ? = inconclusive; / = no result shown.
SMILES,FMDV inh,Marburg entry inh,HCV inhibitor,CHX counter,LASV entry inh,Shiga inhibitor
CCC(C)Nc1nc(-c2ccc3c(c2)NC(=O)CO3)cs1 (stereo not given),.,.,?,.,.,50.4
Cc1ccccc1-n1c(SCC(=O)N/N=C/C=C/c2ccccc2[N+](=O)[O-])nc2ccccc2c1=O,.,7.1µM,?,.,?,.
Cc1nc2ccccc2c(=O)n1-c1ccc(NC(=O)c2ccc([N+](=O)[O-])cc2)cc1,?,/,/,/,.,/
COC(=O)C1=C(c2ccc(OC)c(OC)c2)C[C@@H]2CC[C@H]1N2C(=O)NCc1ccc(F)cc1,.,/,.,/,/,/
COc1cccc(N=Nc2c(C)[nH]n(-c3ccccc3)c2=O)c1,.,/,?,.,/,/
O=C(N/N=C/c1cccc([N+](=O)[O-])c1)c1cccc2cc[nH]c12,.,.,.,29,.,58
Cc1c(C(=O)Nc2ccc(C(=O)O)cc2)nnn1-c1ccccc1,10µM,/,/,/,?,/
CC(C)c1ccc(N(C(=O)c2snc(C(N)=O)c2N)C(C(=O)NC2CCCC2)c2ccncc2)cc1 (stereo not given),.,?,?,15,.,.
Cc1c(OCC(=O)N(C)c2ccccc2)ccc2c3c(c(=O)oc12)CCC3,.,.,.,24,.,74
CCCCC(=O)NCc1ccc2c(c1)cc(C)n2C,.,.,.,.,.,51.5
CSc1ccccc1NC(=O)CN(C)CC(=O)Nc1c(F)cccc1F,.,.,.,.,.,.
CCC(CC)c1nnc(NC(=O)CS(=O)(=O)c2ccccc2)s1,.,.,.,.,.,.
NNC(=O)c1ccc(-c2ccccc2F)cc1,.,/,.,.,/,.
COc1cccc(C2C(=O)N(C3CCCCC3)CC(=O)N2CCc2ccc(OC)c(OC)c2)c1 (stereo not given),.,/,/,/,.,/
COc1ccc(C2C(CC(=O)O)=C(O)C(=O)N2c2ccccc2)cc1 (stereo not given),.,.,.,27.6,.,37.7
CCOc1cc(CNCCSc2nnnn2C)cc(Br)c1OCc1ccccc1,?,?,2.8µM,.,?,.
O=C(NC(=S)Nc1ccccc1[N+](=O)[O-])c1ccco1,.,.,.,22.3,?,.
CC(=O)c1cccc(CN2CCN(Cc3ccc(F)cc3)C(CCO)C2)c1 (stereo not given),.,/,.,.,/,.
CC1(C)Cc2ccccc2-c2nnc(-c3ccc(O)cc3)n21,.,?,.,.,.,.
O=C(NCc1ccco1)c1ccccc1,.,?,.,.,.,.
CC(C)c1ccccc1OCC(=O)Nc1ccc2[nH]ncc2c1,.,.,22µM,.,?,.
CCCc1cc(NCc2ccccn2)n2c(nc3ccccc32)c1C#N,.,.,13µM,.,.,.
COc1ccc(C(=O)O/N=C(\N)c2ccncc2)cc1OC,.,?,.,14.6,?,.
Cc1ccc(N2C(=O)C3C4CCC(O4)C3C2=O)c(OC(F)F)c1 (stereo not given),.,/,.,/,/,/
Cc1cc(N2CCN(c3ccc(F)cc3)CC2)nc2cc(O)ccc12,.,/,.,.,/,.
SMILES,FMDV inh,Marburg entry inh,HCV inhibitor,CHX counter,LASV entry inh,Shiga inhibitor
CCc1ccc(NC(=O)Nc2ccon2)cc1,.,/,.,68,/,62
O=C(CN1C(=O)CSc2ccccc21)N/N=C/c1ccco1,.,.,.,.,.,.
CN(C)c1ccc(-c2nc(-n3ccnc3)c3ccccc3n2)cc1,.,/,/,/,/,/
N=c1c(C(=O)NCc2ccco2)cc2c(=O)n3ccccc3nc2n1Cc1ccc(Cl)cc1,.,?,5µM,.,.,.
CCOC(=O)c1c(NC(=O)c2ccc(S(=O)(=O)N(C)CC3CCCO3)cc2)sc2c1CCN(C)C2 (stereo not given),.,/,12.6µM,.,/,.
CN1CCc2c(sc3c2C(=O)NC(/C=C\c2ccccc2)N3)C1 (stereo not given),.,.,.,.,.,.
CCSC(=Nc1ccccc1)N1CCOCC1,.,.,.,/,.,/
COc1ccc(S(=O)(=O)Nc2cccnc2)c(C)c1C,.,.,.,.,.,.
CCOc1ccc(C2C(C#N)=C(N)Oc3nc[nH]c(=O)c32)cc1 (stereo not given),.,?,.,.,?,.
Cc1ccc(-n2nc3ccc(NC(=O)/C=C/c4ccco4)cc3n2)cc1,.,.,?,21.8,.,74.1
O=C(NCc1c(F)cccc1F)c1cc(COc2c(F)cccc2F)on1,.,.,.,26.3,.,96.5
COc1ccc(C(=O)Nc2ccc3oc(-c4ccc(F)cc4Cl)nc3c2)cc1,?,/,/,/,.,/
Cc1cccc(CSc2nc3c([nH]c4ccccc43)c(=O)n2C)c1,.,/,/,/,?,/
CCc1nc(OCCN(CC)CC)c2oc3ccccc3c2n1,.,.,?,27,.,.
